About 79,000 compounds went through this panel and 15% of them were active in at least one assay; those are over-represented in the sample as a whole. A number with no mark means an inactive call. The source made the active and inactive calls. Cut-off read from the data, not from the text of the source: active = growth inhibition above about 70%; inactive = the rest.
assay: NCI Yeast Anticancer Drug Screen. Data for the bub3 strain (AID 167); conditions: S. cerevisiae bub3 mutant strain, at 50.0 µM, hits give high values
Method: Growth inhibition of yeast strains with defined genetic alterations is measured as a screen for potential anti-cancer activity. Selected strains with alterations in DNA damage repair or cell cycle control were exposed to compounds and growth inhibition was measured relative to vehicle treated controls. The strain used in this assay is bub3

Row | SMILES | growth inhibition
1 | O=C(Nc1ncn[nH]1)C(Cl)(Cl)Cl | -2%
2 | C1CCC(N([P-]P([P-]N(C2CCCCC2)C2CCCCC2)N(C2CCCCC2)C2CCCCC2)C2CCCCC2)CC1.[C-]#[O+].[C-]#[O+].[C-]#[O+].[C-]#[O+].[C-]#[O+].[C-]#[O+].[Fe].[Fe] (stereo not given) | 2.2%
3 | Cc1ccc(S(=O)(=O)Nc2cc(C)cc(CCN)c2C)cc1 | 5.5%
4 | CC1CC(C)(C)[N+](C)(CCC(C(N)=O)(c2ccccc2)c2ccccc2)C1 (stereo not given) | -16.4%
5 | COC(=O)/C=C/[C@H]1[C@H](C)N1S(=O)(=O)c1ccc(C)cc1 (stereo not given in full) | -22.6%
6 | CNCCc1ccc(O)c2ccc3ccc(OC)c(O)c3c12 | -17.3%
7 | COc1ccc2c(c1OC)C13CCN(C)C(C2)C12C=CC(=O)C3c1c(OC)ccc(OC)c12 (stereo not given) | 4.2%
8 | NC(=O)Oc1ccccc1 | -10%
9 | COc1cccc2c1C(=O)c1c(O)c3c(c(O)c1C2=O)C[C@@](O)(C(=O)CO)C[C@@H]3OC1CC(N2CCOCC2C#N)C(O)C(C)O1 (stereo not given in full) | 90.5% (active)
10 | CC1[N-]C(/C=N/O)NC(C)N1.CC1[N-]C(/C=N/O)NC(C)N1.[Br][Ni+2][Br] (stereo not given) | 0.65%
11 | O=C1NC(=O)C(Cc2cccc(Cl)c2)C(=O)N1 | 0.55%
12 | Nc1ccc([N+](=O)[O-])cc1 | -14.7%
13 | N#CNC(N)=S | -14.3%
14 | O=C(CC(=O)C(F)(F)F)c1cccs1 | 11.9%
15 | O=C(O)c1ccccc1/C=N\NC(=S)NC1CN2CCC1CC2 (stereo not given) | 34.6%
16 | CCN(CC)C(=O)CCNC(C)Cc1c[nH]c2ccccc12 (stereo not given) | 8.85%
17 | COC1CCC2NCCNC2C1 (stereo not given) | -8.7%
18 | C/C=C\C(C)=C/C(C)C(=O)CC(O)CC1CC(=O)NC(=O)C1 (stereo not given) | 7.85%
19 | CC(=O)OC[C@]12CCC(C)=C[C@H]1O[C@@H]1[C@H](O)[C@@H](OC(C)=O)[C@@]2(C)[C@@]12CO2 | -1.3%
20 | C[C@@H]1C[C@@H](O)[C@]2(O)O[C@@H]3C[C@@]4(C=O)[C@@H](CC[C@@H]5[C@@H]4CC[C@]4(C)[C@@H](C6=CC(=O)OC6)CC[C@]54O)C[C@H]3O[C@@H]2O1 | -15.2%

Row | SMILES | growth inhibition
21 | O=C(O)CCc1ccc(NP(=O)(Oc2ccccc2)N(CCCl)CCCl)cc1 (stereo not given) | 2.3%
22 | Cc1cccc(NC(N)=S)c1 | -8.15%
23 | FC1(F)[Se]C2C3CCC(C3)C2C1(F)F (stereo not given) | -0.15%
24 | CC1(C)N=C(N)N=C(N)N1c1ccc(OCCCOc2ccc(S(=O)(=O)F)cc2)cc1 | 31.5%
25 | CC(=O)CC(C)=O.CC(=O)CC(C)=O.CC(=O)CC(C)=O.CC(=O)CC(C)=O.[Zr] | 38.6%
26 | O=C=Nc1ccc(Cl)cc1 | -2.45%
27 | CCOP(=O)(OCC)SC=C(Cl)Cl | 5%
28 | FC(F)(F)[S-].FC(F)(F)[S-].[C-]#[O+].[C-]#[O+].[C-]#[O+].[C-]#[O+].[C-]#[O+].[C-]#[O+].[C-]#[O+].[C-]#[O+].[Mn].[Mn] | 99% (active)
29 | O=c1cc(CCl)occ1O | 16.1%
30 | CCCCCCCCCCCCCCCC[As](CCCCCCCCCCCCCCCC)SC1OC(COC(C)=O)C(OC(C)=O)C(OC(C)=O)C1OC(C)=O (stereo not given) | 1.5%
31 | NC1=Nc2ccccc2Sc2ccccc21 | -23.5%
32 | CSC(SC)=C(C(=O)O)P(=O)(O)O | -9.8%
33 | O=C(O)C(O)c1ccc(Cl)cc1 (stereo not given) | 16.1%
34 | CC1(c2ccccc2)CC12C(=O)NC(=O)NC2=O (stereo not given) | -27.7%
35 | OC1(c2ccccc2)C2CCN(CC2)C1CN1CCOCC1 (stereo not given) | 13.3%
36 | COc1ccc2nc3ccccc3c(NCCCN(C)CCCl)c2c1 | -0.5%
37 | NC(=O)c1cccc([As]=O)c1 (stereo not given) | 0.85%
38 | O=P(O)(O)c1ccccc1 | 2.6%
39 | CCC1(N)C(=O)OCc2c1cc1n(c2=O)Cc2cc3ccccc3nc2-1 (stereo not given) | -17.1%
40 | N.N.N.N.O=C([O-])C(Cl)Cl.O=C([O-])C(Cl)Cl.[Co+3].[O-][Cl+3]([O-])([O-])[O-] | -6.1%

Source: PubChem BioAssay (NCI)
